According to PubChem BioAssay (NCATS):
A number with no mark means an inactive call. How the calls were made is not given here.

test system: HIV-1 nucleocapsid protein NCp7 (binding to TG oligonucleotide); experiment: HIV Nucleocapsid (AID 346); conditions: HIV-1 NC / fluorescein-TGTGTGTG probe, fluorescence polarization;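 further: potency is for inhibitors that block NC binding and lower polarization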
Experimental: NCGC Assay Overview: HIV-1 nucleocapsid protein (HIV-1 NC) is a small (6.5 kDa) basic zinc-finger protein which participates in packaging of viral genomic RNA. The spacing and metal-chelating residues (3 Cys, 1 His) of the Cys-X2-Cys-X4-His-X4-Cys Zn fingers are conserved among all known retroviruses (J. Med. Chem. 1998, 41, 1371-1381). HIV-1 NC was assayed for its binding to the consensus sequence single-stranded 5'-TGTGTGTG. […] High salt was included to increase the stringency of binding and inhibitor screen. Reducing agents and zinc were present to stabilize the nucleocapsid zinc-finger protein.
NCGC Assay Protocol Summary: Buffer. Hepes pH 7.5, 250mM NaCl, 1uM ZnCl2. 0.004% polyethylene glycol 20000. TCEP (100 uM) and 2-Mercaptoethanol (5 mM), added fresh the day of the experiment. Reagents/Controls. 10 nM TG4xF only in columns 3 and 4 as negative control. 10 nM TG4xF/100 nM HIV-1 NC in columns 1, 2, 5-48. Titration of control compound NSC-13778 (from 20 mM, then 1:2) pin-transferred to column 2. Assay Steps. Two uL of reagents were dispensed to 1536-well Kalypsys black plates. The plates were centrifuged for 1 min at 1000 rpm. Compounds and controls (20 nL) were transferred via Kalypsys PinTool. The plates were incubated for 1 hr at room temperature, and then read on ViewLux (Perkin-Elmer). High-throughput CCD imager using fluorescein polarization filter set and 45 seconds exposure time.
Potency means the concentration at half of the fitted maximal effect.

SMILES	Potency [µM]
CCNc1ncc2nc(CCc3ccccc3)c(=O)n(CCC#N)c2n1	> 20
COc1ccc(-c2nc3cnc(OC)nc3n(-c3ccccc3)c2=O)cc1	> 20
COc1ccc(NC(=O)N2CCC3(CC2)CCN(C(=O)c2ccncc2)CC3)cc1	> 20
CN(Cc1ccco1)c1cc(-c2ccccc2Cl)ncn1	> 20
COCCNc1ncnc2ccc(-c3ccc(N(C)C)cc3)cc12	> 20
COc1ccc(-n2c(=O)c(-c3cccs3)nc3cncnc32)cc1	> 20
COc1ccc(Oc2ncc3nc(-c4cc(F)cc(F)c4)c(=O)n(CCC#N)c3n2)cc1	> 20
CS(=O)(=O)Nc1cccc(-c2nc(NCc3ccccc3)c3ccccc3n2)c1	> 20
CC(=O)N1CCC2(CC1)CCN(c1ncccn1)CC2	> 20
Clc1ccccc1-c1nccc(NCc2cccs2)n1	> 20
O=C(Nc1cccc(F)c1)N1CCCC2(CCN(C(=O)c3ccncc3)CC2)C1	> 20
O=c1c(-c2cc(F)cc(F)c2)nc2cnc(N3CCNCC3)nc2n1C1CC1	> 20
O=C(Nc1cccc(F)c1)N1CCC2(CC1)CCN(C(=O)c1cccc(F)c1)CC2	> 20
Cc1noc(C)c1C(=O)N1CCC2(CC1)CN(Cc1cc(C(F)(F)F)cc(C(F)(F)F)c1)C2	> 20
COc1ccc(-n2c(=O)c(C)nc3cnc(N(C)C)nc32)cc1	> 20
COc1ccc(CNc2cc(-c3ccccc3OC)ncn2)c(OC)c1	> 20
COc1ncc2nc(C)c(=O)n(C3CC3)c2n1	> 20
O=c1cnc2cnc(Oc3cccc(Cl)c3)nc2n1C[C@H]1CCCO1	> 20
N#CCCn1c(=O)c(-c2cccs2)nc2cnc(Oc3ccccc3)nc21	> 20
Cc1cccc(CNc2cc(-c3ccc(N(C)C)cc3)ncn2)c1	> 20

SMILES	Potency [µM]
COc1cccc(Nc2ncc3nc(-c4cccs4)c(=O)n(CCC#N)c3n2)c1	> 20
O=c1c(-c2ccc(F)cc2)nc2cnc(Nc3ccccc3)nc2n1C[C@H]1CCCO1	> 20
Clc1ccccc1-c1ccc2ncnc(NCc3cccnc3)c2c1	> 20
O=C(Nc1cccc(F)c1)N1CCC2(CC1)CCN(C(=O)c1csnn1)CC2	> 20
COc1cccc(Nc2ncc3nc(-c4cccs4)c(=O)n(Cc4cccs4)c3n2)c1	> 20
COc1cccc(Cn2c(=O)cnc3cnc(N4CCOCC4)nc32)c1	> 20
O=c1c(-c2ccc(F)cc2)nc2cnc(N3CCOCC3)nc2n1C1CC1	> 20
COCCNc1ccnc(-c2cccc(NS(C)(=O)=O)c2)n1	> 20
CN(Cc1ccco1)c1nc(-c2ccc3c(c2)OCO3)nc2ccccc12	> 20
CN(C)c1ncc2nc(-c3cc(F)cc(F)c3)c(=O)n(C3CC3)c2n1	> 20
CN1CCN(c2ncnc3ccc(-c4ccccc4C#N)cc23)CC1	> 20
COc1ccc(Oc2ncc3nc(-c4ccc(Cl)cc4)c(=O)n(C)c3n2)cc1	> 20
O=c1c(-c2ccc(F)cc2)nc2cnc(Oc3cccc(Cl)c3)nc2n1C1CC1	> 20
Cc1noc(C)c1-c1ccc2ncnc(N(C)Cc3ccco3)c2c1	> 20
Cn1cccc1C(=O)N1CCC[C@@]2(CCN(c3ccncc3)C2)C1	> 20
N#Cc1ccc(CN2CCCC3(CCN(C(=O)c4csnn4)CC3)C2)cc1	> 20
CN1CCN(c2ccnc(-c3ccccc3C(F)(F)F)n2)CC1	> 20
Cc1cccc(CNc2cc(-c3ccc(C(=O)N(C)C)cc3)ncn2)c1	> 20
COc1cccc(Cn2c(=O)c(-c3cccs3)nc3cnc(N4CCN(C)CC4)nc32)c1	> 4
CN(C)Cc1ccccc1-c1nccc(N(C)C)n1	> 20
